MARV entry inh: qHTS for inhibitors of binding or entry into cells for Marburg Virus; Marburg virus pseudotyped entry inhibition, cell reporter; Potency, µM (doses to about 37.8 µM), without a hit: at the highest dose activity change, negative = inhibition, usual class: inhibitors; 300,000 tested, 1.8% active; calls by dose curve; tested in HEK293 cells; further: potency means the concentration at half of the fitted maximal effect
HCMV antiviral: qHTS Assay for inhibitors of the human cytomegalovirus (HCMV); HFF cells, HCMV-luciferase reporter, 72 h; hits give low values; activity change, negative = inhibition, % at 57.5 µM; 410,000 tested, 4.5% active; AID 1259415, 2018; in the data active means activity change below about -60%; inconclusive means no clear call, values can overlap the other calls; inactive means above about -39%
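Cell-based, HFFs, 1000 cells/well, 16 h 37C; cpds in DMSO + HCMV-luc, MOI 1 PFU/cell; 72 h 37C; OneGlo luminescence after 5 min RT; norm. to buffer vs Salinomycin 10uM.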
Vaccinia mCherry: qHTS for Stage-Specific Inhibitors of Vaccinia Orthopoxvirus: mCherry Reporter Primary qHTS; Vaccinia virus mCherry reporter infection, fluorescence; Potency, µM (titrated, usually from 36.5 µM), without a hit: at the top dose activity change, negative = inhibition, most hits filed as inhibitors; 310,000 tested, 0.63% active; AID 720579, 2013; calls by dose curve; tested in A549 cells; further: potency means the concentration at half of the fitted maximal effect; nearly all actives have a fitted effect of over 35% in size
HCV inhibitor: qHTS Assay for Inhibitors of Hepatitis C Virus (HCV); Huh7.5.1 HCVcc-Cre infection, luciferase reporter, 44 h; Potency, µM (series often up to 41.8 µM), for inactives: top-dose activity change, negative = inhibition, actives largely listed as inhibitors; 340,000 tested, 3.4% active; AID 651820, 2012; active means well fitted inhibition curve with a large enough effect; inconclusive means small, poorly fitted or top-dose-only effect, or another doubt; inactive means no such curve, though single readings can be large or run the other way; further: potency means the concentration at half of the fitted maximal effect
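HCVcc-Cre virus at an moi near 0.5 was added right after compound to cells cultured 4 h from seeding (1,000 cells/well). Luciferase activity was determined 44 h later, 15 min after substrate addition at RT.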
LASV entry inh: qHTS for Inhibitors of binding or entry into cells for Lassa Virus. Lassa virus pseudotype entry inhibition, cell reporter. Potency, µM (doses to about 37.9 µM), for inactives: at the top dose activity change, negative = inhibition, usual class: inhibitors. 300,000 tested, 1.2% active; calls by dose curve; tested in HEK293 cells; further: potency means the concentration at half of the fitted maximal effect; nearly all actives have a fitted effect of over 50% in size
VACV Venus inh: qHTS for Stage-Specific Inhibitors of Vaccinia Orthopoxvirus: Venus Reporter Primary qHTS | Potency, µM (series often up to 36.5 µM), without a hit: top-dose activity change, negative = inhibition, most hits filed as inhibitors | Vaccinia virus Venus reporter expression, fluorescence | 330,000 tested, 0.46% active; calls by dose curve; tested in A549 cells; further: potency means the concentration at half of the fitted maximal effect; nearly all actives have a fitted effect of over 30% in size
Numbers without * were called inactive; i = inactive; ? = inconclusive; · = no result shown; [ ] = remark or other dose. The list is not random: actives were taken first. Their share in the collection is about 7.8%. On the % scale 0 is the no-effect control and ±100 the full control effect.

SMILES	MARV entry inh	HCMV antiviral	Vaccinia mCherry	HCV inhibitor	LASV entry inh	VACV Venus inh
CC(C)C[C@H]1CNC(=S)N1C[C@H]1CCCN1C[C@H](Cc1ccc(O)cc1)N1C[C@H](CC(C)C)N(CC2CCCCCC2)C1=S	·	?	-14.8%	·	·	-19.7%
CCN(CC)S(=O)(=O)c1cc(-c2nnc(Nc3ccc(OC)c(C(N)=O)c3)c3ccccc23)ccc1C	·	-64.7*	?	·	?	?
CCCc1cc(=O)n2[nH]cc(-c3ccc(Cl)cc3)c2n1	?	-96.1*	?	?	?	?
CCC(C)Oc1cc(-c2ccnc(Nc3cccc(Cl)c3)n2)ccn1 (stereo not drawn)	·	-86.5*	?	12.1%	·	?
COc1ccc(-c2nc3c(c(=O)[nH]c(=O)n3Cc3ccccc3)n2C)cc1	10.0%	-7.0	·	-0.7%	-18.3%	-6.2%
COC(=O)c1ccc2nc(Nc3nc4ccc(F)cc4s3)sc2c1	0.794µM*	-85.2*	i	32.6%	6.31µM*	-2.8%
CC(C)OCCCNC(=O)c1ccc(Cn2c(=O)c3cccn3c3cccnc32)cc1	·	-21.8	i	·	18.5%[46.1 µM]	-10.1%
COc1ccc(-c2c3c(=O)n(C)c(=O)n(C)c3cn2-c2cc(OC)ccc2OC)cc1	12.6µM*	-22.6	?	?	?	-23.0%
O=C(NCCc1ccc(Cl)cc1)c1ccc2c(c1)N(Cc1ccc(F)cc1Cl)C(=O)CS2	-27.8%[46.1 µM]	-63.6*	-18.4%	·	?	?
O=C(NCc1ccc2c(c1)OCO2)c1ccc2c(c1)N(Cc1ccccc1F)C(=O)c1ccccc1S2	·	-8.3	2.5%	·	?	-1.1%
CC(C)Nc1ccc(Nc2ccnc3cc4ccccc4cc23)cc1	5.17µM*	-100.1*	?	?	6.31µM*	?
CN1CCN(c2cc(N3CCc4ccccc4C3)c(F)cc2[N+](=O)[O-])CC1	?	-14.5	10µM*	?	?	?
c1cc2c(cc1Nc1nc(-c3ccc4c(c3)OCO4)cs1)OCCO2	13.6%	17.3	·	-19.8%	?	·
O=C(c1ccccc1)N1CCc2ccccc21	13.1%	6.4	-16.3%	7.0%	3.9%	-16.8%
O=C(O)c1ccc(Nc2nc(-c3ccc([N+](=O)[O-])cc3)nc3ccccc23)cc1	·	23.5	-5.7%	14.1%	·	-16.8%
CCN1CCN(c2ccc(NC(=O)c3ccc([N+](=O)[O-])o3)cc2Cl)CC1	?	-96.3*	11.2µM*	?	?	?
Cc1cc(C)nc(-n2nc(C)c3c2N(Cc2ccccc2)C(=O)CC3c2ccc(Cl)cc2)n1 (stereo not drawn)	-0.8%[46.1 µM]	-17.1	-10.0%	·	-24.3%[46.1 µM]	-19.5%
O=C1c2cccc3c([N+](=O)[O-])ccc(c23)C(=O)N1c1nccs1	?	-94.8*	·	?	?	·
CCN(CC(=O)Nc1ccc(OC)cc1)CC(=O)Nc1sc2c(c1C(=O)OC)CCCC2	·	?	·	7.94µM*	·	·
Cc1c(C(=O)Nc2ccc(F)cc2)oc2ccc(S(=O)(=O)N3CC(C)CC(C)C3)cc12 (stereo not drawn)	?	-12.2	-2.7%	?	?	-5.6%
FC(F)(F)c1cccc(Cc2noc(CN3CCC(c4ccncc4)CC3)n2)c1	?	-80.2*	-7.9%	?	?	-14.3%
COc1cc(OC)c(NC(=O)C(C)n2nc(-c3ccc(C)c(C)c3)ccc2=O)cc1Cl (stereo not drawn)	-25.3%[46.1 µM]	-10.1	-16.8%	·	0.8%[46.1 µM]	-17.3%
CCc1cccc(CC)c1NC(=S)NC(C)c1ccccc1 (stereo not drawn)	-27.0%	-72.1*	-4.0%	?	-21.9%	-11.9%
O=C(Nc1nccs1)C1CC(=O)N(c2ccc(Cl)cc2)C1 (stereo not drawn)	-13.9%[46.1 µM]	14.7	-7.2%	-5.6%	14.9%[46.1 µM]	-4.3%
COc1ccc(CN(Cc2ccccc2)C(=O)C2CC2)cc1COc1ccc(NC(C)=O)cc1	·	·	-11.3%	·	·	-28.8%
SMILES	MARV entry inh	HCMV antiviral	Vaccinia mCherry	HCV inhibitor	LASV entry inh	VACV Venus inh
O=C1CSc2ccc(C(=O)Nc3cccc(S(=O)(=O)Nc4ccc(Br)cc4)c3)cc2N1	·	-90.9*	·	10µM*	·	·
O=C1/C(=C/c2ccccc2Cl)N2CCC1CC2	·	-66.8*	-12.6%	-18.7%	·	3.6%
CC(/C=C/C=C/c1ccccc1)=N\NC(=O)c1cccnc1	6.3%[14.2 µM]	-28.7	-9.8%	6.8%	4.5%	-6.3%
Cc1ccc(-c2onc(C)c2C)cc1S(=O)(=O)NCc1ccc(N(C)C)cc1	·	?	-21.2%	·	-33.8%[46.1 µM]	-16.9%
CCOCCCNC1=C(Cl)C(=O)c2ccccc2C1=O	·	-26.5	·	-12.6%	·	·
S=C(NCCCc1cnc[nH]1)NCCCN(Cc1ccc(Cl)cc1)c1ncc(Br)cn1	·	·	-25.0%	·	·	?
Cc1nc2c(c(C)c1CCC(=O)NCc1ccc(F)cc1)c(=O)n(C)c(=O)n2C	14.9%[46.1 µM]	5.5	3.3%	·	-3.3%[46.1 µM]	15.4%
CCCCCc1c2c(cc(O)c1C(=O)O)OC(=O)c1c(cc(OC)cc1C(=O)CCCC)O2	·	·	i	7.9%	·	0.0%
Cc1cc(C(C)(C)C)cc(C)c1S(=O)(=O)N1CCN(C(=O)c2cc([N+](=O)[O-])c[nH]c2=O)CC1	-2.6%[46.1 µM]	-64.3*	-11.9%	12.4%	?	-12.7%
Cc1[nH]c(-c2ccco2)nc1C(=O)O	9.2%	-110.5*	·	18.2%	13.9%	·
O=C(c1ccco1)N1CCN(c2cc(N3CCOCC3)c(F)cc2[N+](=O)[O-])CC1	-13.6%[46.1 µM]	-102.8*	-7.2%	-12.7%	?	-20.9%
CCOC(=O)c1c(C)[nH]c(CCC(=O)Nc2ccc(N(CC)CC)cc2C)c1C	·	11.7	-4.7%	·	?	-5.1%
O=C1/C(=C/c2ccncc2)N2CCC1CC2	?	3.8	-12.4%	-11.6%	?	?
COc1cc(CNC(C)(C)CO)ccc1OCC(=O)Nc1ccc(Br)cc1	?	-13.8	·	12.6µM*	-0.7%	·
O=C1c2cccc3c([N+](=O)[O-])ccc(c23)C(=O)N1O	·	15.1	i	0.2%	·	162.3%
Cc1ccc(C)n1C1C(=O)N(Cc2ccc(Cl)nc2)c2ccccc21 (stereo not drawn)	·	-2.6	·	·	·	·
O=C(NCc1ccco1)c1csc2c1CCCC2	-0.2%[46.1 µM]	-64.8*	-13.3%	7.8%	8.1%	-9.4%
COc1ccc(C[C@@H]2OC3(C=CC(=O)C=C3)O[C@H]2Cc2ccc(OC)cc2)cc1	2.51µM*	·	?	3.98µM*	?	10µM*

Screens from PubChem.
